Only some compounds are listed: those with a hit (about 0.96% of all), similar ones and a draw of the others.
MIN6 prolif: induces beta-cell replication in MIN6 cells. AID 2380. MIN6 cells proliferation, ATPlite luminescence, 48 h; cells starved in 0.2% serum; 100% = growth in 10% serum. 330,000 tested, 0.29% active. proliferation, % at 10 µM;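 active means compounds whose signal lies at least 3.5 SD above the mean of all wells on their plate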;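 further: 0% = DMSO-treated cells in low-serum medium and 100% = 10% serum control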
Rtt109 HAT inh: inhibitors of Candida albicans Rtt109/Vps75 histone acetyltransferase; Q5AAJ8; inhibition, % at 34.9 µM; AID 540336; purified Rtt109/Vps75, ThioGlo CoA-SH fluorescence, 4 h; 330,000 tested, 0.16% active;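 active means inhibition of at least 50% in every replicate; inconclusive means best replicate reaches 50% inhibition but some replicates fall short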
Target sequence (Q5AAJ8 whole entry, looked up): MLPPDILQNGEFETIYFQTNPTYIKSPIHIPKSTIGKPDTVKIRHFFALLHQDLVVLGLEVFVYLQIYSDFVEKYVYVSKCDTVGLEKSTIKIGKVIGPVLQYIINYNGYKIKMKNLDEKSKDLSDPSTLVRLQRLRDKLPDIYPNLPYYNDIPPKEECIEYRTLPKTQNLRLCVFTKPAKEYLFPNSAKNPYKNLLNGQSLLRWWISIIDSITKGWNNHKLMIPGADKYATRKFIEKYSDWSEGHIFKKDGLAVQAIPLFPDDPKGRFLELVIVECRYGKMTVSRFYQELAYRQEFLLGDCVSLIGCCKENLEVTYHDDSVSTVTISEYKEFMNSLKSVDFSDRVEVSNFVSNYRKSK
DAGLB inhibitor: diacylglycerol lipase beta (human) inhibition; HEK293T DAGLB membrane lysate, EnzChek fluorogenic substrate; inhibition, % at 5.17 µM; 340,000 tested, 0.059% active; AID 504411; in the data active means inhibition above about 34%;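 further: 0% = enzyme with vehicle and 100% = wells lacking enzyme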
HDAC3 inh: blocks human histone deacetylase 3. O15379. recombinant HDAC3, fluorogenic peptide/trypsin coupled, fluorescence. inhibition, % at 8.3 µM. 320,000 tested, 0.15% active. AID 2718; in the data active means inhibition above about 26%, passing the limit was not always enough; inconclusive means no clear call, values can overlap the other calls
V-ATPase pH: regulators of yeast V-ATPase proton transport; S. cerevisiae, pHLuorin cytosolic pH fluorescence; 350,000 tested, 0.37% active; response, % at 10 µM; in the data active means response mostly above about 7.3%, no sharp cut-off; inactive means mostly below about 5.4%; further: actives read high
* marks the source's active call; other numbers are inactive results.

Screening Cc1nn(C2CCS(=O)(=O)C2)c2nc(C3CC3)cc(C(=O)Nc3ccc(C(N)=O)cc3)c12 (stereo not given) returned MIN6 prolif 0, Rtt109 HAT inh 50*, DAGLB inhibitor 0 and V-ATPase pH 0.
For CC[n+]1c(C)sc2cc(C)ccc21 the results were MIN6 prolif -6, Rtt109 HAT inh 85*, DAGLB inhibitor -2, HDAC3 inh 4 and V-ATPase pH 4.
For Cc1cccc2sc(N(CCCN(C)C)C(=O)CCc3ccccc3)nc12 the results were MIN6 prolif 0, Rtt109 HAT inh 58*, DAGLB inhibitor -2 and V-ATPase pH -2.
O=C(CCN1Cc2ccccc2C1)c1ccc2c(c1)OCCO2 was read as MIN6 prolif -4, Rtt109 HAT inh 100*, DAGLB inhibitor -4 and V-ATPase pH 0.
Cc1ccc(C(=O)CSc2nc(O)cc(=O)[nH]2)cc1C was read as MIN6 prolif -1, Rtt109 HAT inh -1, DAGLB inhibitor 1, HDAC3 inh 30* and V-ATPase pH -2.
For CCOCCCNC(=O)c1cc2c(=O)[nH]c3ccccc3c2s1 the results were MIN6 prolif 0, Rtt109 HAT inh -3, DAGLB inhibitor -1, HDAC3 inh -25 and V-ATPase pH -1.
Screening CN(c1ccccc1)S(=O)(=O)c1cccc(NC(=O)c2ccc(=O)[nH]c2)c1 returned MIN6 prolif -1, Rtt109 HAT inh 2, DAGLB inhibitor -1, HDAC3 inh 1 and V-ATPase pH -1.
CCC(=O)Nc1ccc(C(=O)Cn2ncc(Cl)c(Cl)c2=O)cc1 was read as MIN6 prolif -6, Rtt109 HAT inh -13, DAGLB inhibitor 1 and V-ATPase pH 11*.
For CCOC(=O)C1CCN(Cc2c(O)ccc3ccccc23)CC1 the results were MIN6 prolif -3, Rtt109 HAT inh 0, DAGLB inhibitor -4, HDAC3 inh 1 and V-ATPase pH 2.
Screening O=C(C/C=N/OCc1ccc(Cl)cc1Cl)c1ccccc1 returned MIN6 prolif -4, Rtt109 HAT inh 65*, DAGLB inhibitor -4, HDAC3 inh -2 and V-ATPase pH -6.
`CCOC(=O)CSc1n[nH]c(NC(=O)c2ccc(F)cc2)n1` gave MIN6 prolif 3, Rtt109 HAT inh 4, DAGLB inhibitor 6, HDAC3 inh 50* and V-ATPase pH 1.
Screening CCOc1cc(/C=C2\N=C(SC)SC2=O)cc([N+](=O)[O-])c1OC(C)=O returned MIN6 prolif -4, Rtt109 HAT inh 0, DAGLB inhibitor 10, HDAC3 inh 6 and V-ATPase pH -2.
Cc1ccc(S(=O)(=O)Nc2ccc(NC(=O)Nc3cccc(C(F)(F)F)c3)cc2)cc1 was read as MIN6 prolif -3, Rtt109 HAT inh 0, DAGLB inhibitor -5, HDAC3 inh 31* and V-ATPase pH 0.
COC(=O)C1=C(C)NC(=O)NC1c1ccc(-c2ccc(Cl)cc2)o1 (stereo not given) was read as MIN6 prolif -4, Rtt109 HAT inh 3, DAGLB inhibitor 2, HDAC3 inh 45* and V-ATPase pH -2.
O=C(CSC1=NCCN1)Nc1cccc([N+](=O)[O-])c1 was read as MIN6 prolif -2, Rtt109 HAT inh 113*, DAGLB inhibitor -10, HDAC3 inh 2 and V-ATPase pH 1.
For COc1ccc2ccccc2c1C1CC(=O)N2CN(C3CCCCC3)CSC2=C1C#N (stereo not given) the results were MIN6 prolif -7, Rtt109 HAT inh 11, DAGLB inhibitor 3, HDAC3 inh 43* and V-ATPase pH -1.
COc1ccc(-c2[nH]ncc2CNCCCSC)cc1F was read as MIN6 prolif 1, Rtt109 HAT inh -8, DAGLB inhibitor -1, HDAC3 inh 0 and V-ATPase pH 14*.
CC(=O)C1=C(C)NC(=O)NC1c1cccc([N+](=O)[O-])c1O (stereo not given) was read as MIN6 prolif -2, Rtt109 HAT inh 5, DAGLB inhibitor 4, HDAC3 inh 0 and V-ATPase pH 5.
For CCCS(=O)(=O)c1c(S(=O)(=O)CCC)c2cc(-c3ccncc3)ccn2c1C(=O)OC the results were MIN6 prolif 0, Rtt109 HAT inh -22, DAGLB inhibitor -4, HDAC3 inh -134 and V-ATPase pH -1.
`NCCCCCCNS(=O)(=O)c1cccc2c(Cl)cccc12` gave MIN6 prolif -7, Rtt109 HAT inh 6, DAGLB inhibitor 3, HDAC3 inh 1 and V-ATPase pH -3.
COc1ccc(C2NC(=O)C(C#N)=C(S)N2c2cccc(C)c2)cc1OC (stereo not given) was read as MIN6 prolif -3, Rtt109 HAT inh 74*, DAGLB inhibitor -1, HDAC3 inh 1 and V-ATPase pH -1.
For CCn1c(SCC(=O)N/N=C/c2ccccc2OCC(=O)O)nnc1-c1ccccc1 the results were MIN6 prolif -3 and HDAC3 inh -9.
`O=C(Nc1ccccc1O)c1ccc2c(c1)C(=O)N(Cc1ccco1)C2=O` gave MIN6 prolif -3, Rtt109 HAT inh -8, DAGLB inhibitor 0, HDAC3 inh 41* and V-ATPase pH -3.
COc1ccc(S(=O)(=O)n2nc(OC(=O)c3ccco3)cc2N)cc1 was read as MIN6 prolif -1, Rtt109 HAT inh 5, DAGLB inhibitor 7, HDAC3 inh 71* and V-ATPase pH 2.
Cc1cc2nncn2c(Cc2ccccc2)n1 was read as MIN6 prolif 1, Rtt109 HAT inh -8, DAGLB inhibitor 1, HDAC3 inh -2 and V-ATPase pH 1.
CN(C)c1ccc(/C=C/c2ccc3ccccc3[n+]2C)cc1 was read as MIN6 prolif 0, Rtt109 HAT inh 29, DAGLB inhibitor 14, HDAC3 inh 17 and V-ATPase pH 2.
Screening CN(C(=O)COC(=O)c1cc(-c2ccc(Cl)s2)nc2ccccc12)C1CCS(=O)(=O)C1 (stereo not given) returned MIN6 prolif 1, Rtt109 HAT inh -7, DAGLB inhibitor -8, HDAC3 inh -3 and V-ATPase pH 12*.
Cc1cc(/C=C2/NC(=O)N(Cc3ccccc3F)C2=O)c(C)n1-c1ccccn1 was read as MIN6 prolif -1, Rtt109 HAT inh 0, DAGLB inhibitor 5, HDAC3 inh 44* and V-ATPase pH -1.
`CCOCCCNC(=O)c1cc2c(=O)n3cccc(C)c3nc2n1C` gave MIN6 prolif -1, Rtt109 HAT inh 6, DAGLB inhibitor -1, HDAC3 inh -8 and V-ATPase pH 16*.
Cc1cc(OC(=O)c2ccccc2)n(CCC#N)n1 was read as MIN6 prolif -1, Rtt109 HAT inh 17, DAGLB inhibitor 0, HDAC3 inh 87* and V-ATPase pH -3.
For CC1=C(C(=O)Nc2ccccc2)C(c2ccncc2)C(C#N)=C(SCC(=O)NC(C)C)N1 (stereo not given) the results were MIN6 prolif 0, Rtt109 HAT inh -12, DAGLB inhibitor -1, HDAC3 inh 8 and V-ATPase pH 1.
`O=C(O)c1ccc(OCc2occc2C(=O)O)cc1` gave MIN6 prolif -2, Rtt109 HAT inh -10, DAGLB inhibitor -1, HDAC3 inh -4 and V-ATPase pH 17*.

Screens deposited in PubChem BioAssay by several laboratories.
